Data from the supplement of paper PMC4840960.

Tested on: E18 rat cortical neuron-glia co-culture
Experiment: myelination (MBP fiber length per Olig2+ nucleus), % of 1 µM DAPT response (DMSO = 0) (% of DAPT); higher = more myelination, active = 50 or more
Details: 5 µM; treatment time: 8 days (DIV5-DIV13)
In short: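 Four 10X fields in each of duplicate wells were analysed after cultures were fixed in 4 % paraformaldehyde and immunostained for MBP and Olig2, with DAPI as the nuclear counterstain. The cultures were papain-dissociated primary E18 rat cortical co-cultures at 20,000 cells/well on poly-d-lysine/laminin 96-well plates, dosed with library compounds at 1 or 5 µM in myelination medium from DIV5 to DIV13. The myelination readout was continuous straight MBP fiber length per Olig2+ nucleus, with 0.1 % DMSO set to 0 and a 1 µM positive control set to 100.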

myelination, inactive:
Cc1c2oc3c(C)ccc(C(=O)N[C@@H]4C(=O)N[C@H](C(C)C)C(=O)N5CCC[C@H]5C(=O)N(C)CC(=O)N(C)[C@@H](C(C)C)C(=O)O[C@@H]4C)c3nc-2c(C(=O)N[C@@H]2C(=O)N[C@H](C(C)C)C(=O)N3CCC[C@H]3C(=O)N(C)CC(=O)N(C)[C@@H](C(C)C)C(=O)O[C@@H]2C)c(N)c1=O [Dactinomycin] < -33.5, C[C@@H]1CN(CCCn2c3ccccc3c3ccccc32)C[C@H](C)N1 [Rimcazole] < -33.5, CSc1ccc2c(c1)N(CCC1CCCCN1C)c1ccccc1S2 (stereo unspecified) [Thioridazine] < -29.5, Cc1cccc(CN2CCN(C(c3ccccc3)c3ccc(Cl)cc3)CC2)c1 (stereo unspecified) [Meclizine] < -51.3, Nc1nc(O)c2ncn(CCC(CO)CO)c2n1 [Penciclovir] < -37.3, C[C@@H]1C[C@H]2[C@@H]3CCC4=CC(=O)C=C[C@]4(C)[C@@]3(F)[C@@H](O)C[C@]2(C)[C@@]1(O)C(=O)CO [Dexamethasone] < -84.9, OCCN1CCN(CCCN2c3ccccc3Sc3ccc(C(F)(F)F)cc32)CC1 [Fluphenazine] < -37.3, CC(C)(C)NC(=O)[C@@H]1C[C@@H]2CCCC[C@@H]2CN1C[C@@H](O)[C@H](Cc1ccccc1)NC(=O)[C@H](CC(N)=O)NC(=O)c1ccc2ccccc2n1 [Saquinavir] < -37.3, O=C(NCC1CCCCN1)c1cc(OCC(F)(F)F)ccc1OCC(F)(F)F (stereo unspecified) [Flecainide] < -49.1, COc1cccc2c1C(=O)c1c(O)c3c(c(O)c1C2=O)C[C@@](O)(C(=O)CO)C[C@@H]3O[C@H]1C[C@H](N)[C@H](O)[C@H](C)O1 [Doxorubicin] < -69.3, CC(C)c1ccc2c(c1)c(SC(C)(C)C)c(CC(C)(C)C(=O)O)n2Cc1ccc(Cl)cc1 < -35.1
